Values joined by “and” are separate entries in the source; they are usually repeats but may differ in a detail not shown here. Identical values can stand only once. Results filed as inconclusive are left out. Entries that show only a call come without a potency. Active and inactive are the calls of the source. Calls come from the whole dose curve; as a rule, active = well fitted curve in the direction sought with a large enough effect; inconclusive = small, poorly fitted or top-dose-only effect, or another doubt; inactive = no such curve, though single readings can be large; an effect the other way counts as inactive or inconclusive.
Note: nearly all actives have a fitted effect of over 40% in size.
Potency is the fitted concentration of half-maximal effect.

Chain of Cytochrome P450 3A7 (Homo sapiens) (P24462 whole entry, looked up): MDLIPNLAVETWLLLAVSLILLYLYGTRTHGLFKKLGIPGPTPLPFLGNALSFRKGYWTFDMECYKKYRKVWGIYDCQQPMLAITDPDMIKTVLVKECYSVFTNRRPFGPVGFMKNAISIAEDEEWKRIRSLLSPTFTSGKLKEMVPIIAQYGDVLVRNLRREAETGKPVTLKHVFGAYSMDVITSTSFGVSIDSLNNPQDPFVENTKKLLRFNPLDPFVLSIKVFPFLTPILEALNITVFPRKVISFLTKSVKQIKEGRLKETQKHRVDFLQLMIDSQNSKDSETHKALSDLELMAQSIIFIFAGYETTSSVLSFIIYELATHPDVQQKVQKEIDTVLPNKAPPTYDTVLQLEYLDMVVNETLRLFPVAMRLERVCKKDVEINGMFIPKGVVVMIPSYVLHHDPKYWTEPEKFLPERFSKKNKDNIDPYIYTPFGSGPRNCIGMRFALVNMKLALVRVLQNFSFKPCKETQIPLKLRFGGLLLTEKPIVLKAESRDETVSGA

The target in one test is Cytochrome P450 3A7 (Homo sapiens) (UniProt P24462). The experiment in a line: Cytochrome P450 family 3 subfamily A member 7 (CYP3A7) small molecule antagonists: luciferase biochemical qHTS assay (AID 1963596). To be noted: P450-Glo CYP3A7 enzyme luminescence, 1 h; series mostly up to 57.4 µM. In short, it runs like this:
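In this luminescent screen, enzyme and proluciferin substrate meet test compound for 10 min before NADPH regeneration solution drives a 1 h room-temperature reaction; detection reagent halts turnover and luminescence is read 20 min later.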
`CCc1cccc2c(CCO)c[nH]c12`: the Potency entry was “inactive”.
For `CCCCCCCCCCCCCCCCN`, the Potency entry is “inactive”.
The same measure, in the same setting: in the case of `C[C@H](N)[C@H](O)c1cccc(O)c1` it was “inactive”.
Same read-out and setting: in the case of `O=c1[nH]c(=O)n([C@H]2C[C@H](O)[C@@H](CO)O2)cc1C(F)(F)F` it was “inactive”.
The same measure, in the same setting: in the case of `CCCCOC(=O)CCCCCCCCC(=O)OCCCC` it was “inactive”.
Consider `Nc1ccc(C(=O)O)cc1`, for which the Potency result is “inactive”.
The same measure, in the same setting: for `CCNC(=O)/C=C/c1cccc(Br)c1` the value was “inactive”; for `CCn1c(=O)c(-c2ccc(-c3cncs3)cc2Cl)cc2cnc(Nc3ccc(N4CCN(C)CC4)cc3)nc21`, 3.01 µM (active).
Same read-out and setting: for `NC(=O)NS(=O)(=O)c1ccc(N)cc1` the value was “inactive”; for `O=C1CC[C@@H](C(=O)O)N1`, “inactive”; for `Cc1c(C)c2c(c(C)c1OC(=O)c1cccnc1)CC[C@@](C)(CCC[C@H](C)CCC[C@H](C)CCCC(C)C)O2`, “inactive”.
On the same count and under the same terms, for `CNC(=O)CN(CCN(CCN(CC(=O)[O-])CC(=O)NC)CC(=O)[O-])CC(=O)[O-].O.[Gd+3]` the value was “inactive”; for `NC(=O)NC1NC(=O)NC1=O` (stereo not given), “inactive”; for `O=C(/C=C/c1ccc(O)c(O)c1)O[C@@H]1C[C@@](OC(=O)/C=C/c2ccc(O)c(O)c2)(C(=O)O)C[C@@H](O)[C@@H]1O`, “inactive”.
In the case of `OCc1ccccc1O`, the Potency result was “inactive”.
Same read-out and setting: in the case of `CC(C)(C)NCC(O)COc1cccc2c1CCC(=O)N2` (stereo not given) it was “inactive”; in that of `Cc1nc(-c2ccc(Cl)cc2)oc1COC(C)(C)C(=O)O`, “inactive”.
Still for that read-out and setting: in the case of `NC(=O)C1(N2CCCCC2)CCN(CCCC(=O)c2ccc(F)cc2)CC1` it was “inactive”; in that of `CCN(CC)CCNC(=O)c1ccc(N)cc1`, “inactive”; in that of `CC(C)(C)c1ccc(C(O)CCCN2CCC(C(O)(c3ccccc3)c3ccccc3)CC2)cc1` (stereo not given), “inactive”.
With `CC(=O)Nc1nnc(S(N)(=O)=O)s1`, the Potency entry is “inactive”.
For the compound `CC(C)CCCC(C)NCCC(C)C` (stereo not given), the Potency result is “inactive”.
The same measure, in the same setting: for `Cn1c(=O)c2c(ncn2C)n(C)c1=O` the value was “inactive”; for `CC1(C)O[C@@H]2[C@@H](CO[C@@]3(COS(N)(=O)=O)OC(C)(C)O[C@@H]23)O1`, “inactive”; for `Cc1[nH]c(C)c(Cl)c(=O)c1Cl`, “inactive”.
The same measure, in the same setting: in the case of `Cc1nc(-c2cn3c(n2)-c2ccc(-c4cnn(C(C)(C)C(N)=O)c4)cc2OCC3)n(C(C)C)n1` it was “inactive”; in that of `CC(C)=CCNc1ncnc2c1ncn2[C@@H]1O[C@H](CO)[C@@H](O)[C@H]1O`, “inactive”; in that of `Nc1c2c(nc3ccccc13)CCCC2O` (stereo not given), “inactive”.
Same read-out and setting: for `O=c1[nH]c(=O)n([C@H]2CCCO2)cc1F` the value was “inactive”; for `O=C1CC(c2ccc(Cl)cc2)CC(=O)N1`, “inactive”; for `NC(=O)COCCN1CCN(C(c2ccccc2)c2ccc(Cl)cc2)CC1` (stereo not given), “inactive”.
For the compound `OC[C@H]1O[C@@H](n2cnc3c2NC=NC[C@H]3O)C[C@@H]1O`, the Potency entry is “inactive”.
With `CC(=O)N[C@@H](CCC(=O)O)C(=O)O`, the Potency result was “inactive”.
`O=C(O)C1CCC1`: the Potency entry is “inactive”.
Turning to `COc1cc(S(N)(=O)=O)cc(C(=O)O)c1OC`, the Potency entry is “inactive”.
The same measure, in the same setting: in the case of `C=Cc1c(C)c2cc3[nH]c(cc4nc(cc5nc(cc1[nH]2)C(C)=C5CCC(=O)O)C(CCC(=O)O)=C4C)c(C)c3C=C` it was “inactive”; in that of `C=CC(=O)Nc1cccc(Nc2nc(Nc3ccc(N4CCN(C(C)=O)CC4)cc3OC)ncc2C(F)(F)F)c1`, “inactive”.
`CC(=O)Nc1ccn(C2COC(COC(=O)c3ccccc3)O2)c(=O)n1` (stereo not given): the Potency entry was “inactive”.
Turning to `CC1=NS(=O)(=O)c2cc(Cl)ccc2N1`, the Potency entry is “inactive”.
Same read-out and setting: in the case of `CN(C)[C@@H]1C(=O)C(C(N)=O)=C(O)[C@@]2(O)C(=O)C3=C(O)c4c(O)cccc4C[C@H]3C[C@@H]12` it was “inactive”.

System in another test: not listed separately
The experiment in a line: Viability qHTS for spleen associated tyrosine kinase inhibitor (SYKi) naive MV4-11 cells (AID 1963823). Conditions: MV4-11 AML viability, CellTiter-Glo luminescence, 72 h; series mostly up to 45 µM. In short, it runs like this: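 CellTiter-Glo luminescence, 10 min room-temperature incubation, gave viability. Cells: naive MV4-11 (500/well), treated 72 hr at 37 C, 5% CO2.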
Turning to `CCc1cccc2c(CCO)c[nH]c12`, the Potency entry is “inactive”.
Still for that read-out and setting: for `CCCCCCCCCCCCCCCCN` the value was “inactive”; for `C[C@H](N)[C@H](O)c1cccc(O)c1`, “inactive”.
Same read-out and setting: in the case of `O=c1[nH]c(=O)n([C@H]2C[C@H](O)[C@@H](CO)O2)cc1C(F)(F)F` it was 2.11 µM (active) and 1.66 µM (active); in that of `CCCCOC(=O)CCCCCCCCC(=O)OCCCC`, “inactive”; in that of `Nc1ccc(C(=O)O)cc1`, “inactive”.
Still for that read-out and setting: in the case of `CCNC(=O)/C=C/c1cccc(Br)c1` it was “inactive”.
In the case of `CCn1c(=O)c(-c2ccc(-c3cncs3)cc2Cl)cc2cnc(Nc3ccc(N4CCN(C)CC4)cc3)nc21`, the Potency is 291 nM (active).
`NC(=O)NS(=O)(=O)c1ccc(N)cc1`: the Potency result was “inactive”.
As for `O=C1CC[C@@H](C(=O)O)N1`, the Potency is 1.5 nM (active).
Same read-out and setting: for `Cc1c(C)c2c(c(C)c1OC(=O)c1cccnc1)CC[C@@](C)(CCC[C@H](C)CCC[C@H](C)CCCC(C)C)O2` the value was “inactive”; for `CNC(=O)CN(CCN(CCN(CC(=O)[O-])CC(=O)NC)CC(=O)[O-])CC(=O)[O-].O.[Gd+3]`, “inactive”.
Same read-out and setting: for `NC(=O)NC1NC(=O)NC1=O` (stereo not given) the value was “inactive”; for `O=C(/C=C/c1ccc(O)c(O)c1)O[C@@H]1C[C@@](OC(=O)/C=C/c2ccc(O)c(O)c2)(C(=O)O)C[C@@H](O)[C@@H]1O`, “inactive”.
The same measure, in the same setting: in the case of `OCc1ccccc1O` it was “inactive”; in that of `CC(C)(C)NCC(O)COc1cccc2c1CCC(=O)N2` (stereo not given), “inactive”.
For the compound `Cc1nc(-c2ccc(Cl)cc2)oc1COC(C)(C)C(=O)O`, the Potency result was “inactive”.
Same read-out and setting: for `NC(=O)C1(N2CCCCC2)CCN(CCCC(=O)c2ccc(F)cc2)CC1` the value was “inactive”.
For `CCN(CC)CCNC(=O)c1ccc(N)cc1`, the Potency result is “inactive”.
On the same count and under the same terms, for `CC(C)(C)c1ccc(C(O)CCCN2CCC(C(O)(c3ccccc3)c3ccccc3)CC2)cc1` (stereo not given) the value was 21100 nM (active).
As to `CC(=O)Nc1nnc(S(N)(=O)=O)s1`, the Potency result is “inactive”.
On the same count and under the same terms, for `CC(C)CCCC(C)NCCC(C)C` (stereo not given) the value was “inactive”.
Regarding `Cn1c(=O)c2c(ncn2C)n(C)c1=O`, the Potency entry was “inactive”.
Consider `CC1(C)O[C@@H]2[C@@H](CO[C@@]3(COS(N)(=O)=O)OC(C)(C)O[C@@H]23)O1`, for which the Potency result is “inactive”.
On the same count and under the same terms, in the case of `Cc1[nH]c(C)c(Cl)c(=O)c1Cl` it was “inactive”; in that of `Cc1nc(-c2cn3c(n2)-c2ccc(-c4cnn(C(C)(C)C(N)=O)c4)cc2OCC3)n(C(C)C)n1`, 148 nM (active).
Same read-out and setting: for `CC(C)=CCNc1ncnc2c1ncn2[C@@H]1O[C@H](CO)[C@@H](O)[C@H]1O` the value was 820 nM (active).
As to `Nc1c2c(nc3ccccc13)CCCC2O` (stereo not given), the Potency entry is “inactive”.
For the compound `O=c1[nH]c(=O)n([C@H]2CCCO2)cc1F`, the Potency is 14600 nM (active).
Same read-out and setting: for `O=C1CC(c2ccc(Cl)cc2)CC(=O)N1` the value was “inactive”; for `NC(=O)COCCN1CCN(C(c2ccccc2)c2ccc(Cl)cc2)CC1` (stereo not given), “inactive”; for `OC[C@H]1O[C@@H](n2cnc3c2NC=NC[C@H]3O)C[C@@H]1O`, “inactive”.
Still for that read-out and setting: in the case of `CC(=O)N[C@@H](CCC(=O)O)C(=O)O` it was “inactive”.
Consider `O=C(O)C1CCC1`, for which the Potency result was “inactive”.
Same read-out and setting: in the case of `COc1cc(S(N)(=O)=O)cc(C(=O)O)c1OC` it was “inactive”; in that of `C=Cc1c(C)c2cc3[nH]c(cc4nc(cc5nc(cc1[nH]2)C(C)=C5CCC(=O)O)C(CCC(=O)O)=C4C)c(C)c3C=C`, “inactive”.
On the same count and under the same terms, for `C=CC(=O)Nc1cccc(Nc2nc(Nc3ccc(N4CCN(C(C)=O)CC4)cc3OC)ncc2C(F)(F)F)c1` the value was 1.64 µM (active) and 1.05 µM (active); for `CC(=O)Nc1ccn(C2COC(COC(=O)c3ccccc3)O2)c(=O)n1` (stereo not given), 2310 nM (active).
Still for that read-out and setting: for `CC1=NS(=O)(=O)c2cc(Cl)ccc2N1` the value was “inactive”; for `CN(C)[C@@H]1C(=O)C(C(N)=O)=C(O)[C@@]2(O)C(=O)C3=C(O)c4c(O)cccc4C[C@H]3C[C@@H]12`, “inactive”.

For the origin of these results see PubChem BioAssay (NCATS).
